Measurements as given in PubChem BioAssay AID651863 (Broad Institute, 2012).
Potency and affinity values are given separately. Activity calls are given as the source filed them.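 Rule for the calls: active = compounds whose fitted half-maximal cell-killing dose is at most twice the top tested dose; inconclusive = flat curve with 30 to 70 percent signal loss, or poor fit; inactive = the rest.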

Assay: HEK293T cell cytotoxicity, dose response, cytotoxicity control, luminescence plate reader, powder samples, set 4 (AID 651863)
Conditions: HEK293T viability, CellTiter-Glo ATP luminescence, 48 h; series mostly up to 26 µM

Row | SMILES | outcome
1 | O=C(NCCc1ccccc1)c1ccccc1C(=O)NC[C@@H]1c2ccccc2CCN1C(=O)C1CCCCC1C(=O)O (some centres not stated) | inactive
2 | O=C(NCCCN1CCOCC1)c1ccccc1C(=O)NC[C@@H]1c2ccccc2CCN1C(=O)C1CCCCC1C(=O)O (some centres not stated) | inactive
3 | O=C(O)C1CCCCC1C(=O)N1CCCCC1CN1C(=O)c2ccccc2C1=O (configuration not stated) | inactive
4 | O=C(O)[C@H]1CCCC[C@H]1C(=O)N1CCC2=C(CCCC2)C1CN1C(=O)c2ccccc2C1=O (some centres not stated) | inactive
5 | Cc1cc(C)c(S(=O)(=O)Nc2cc(C(C(=O)OCc3ccccc3)C(=O)OCc3ccccc3)c(O)c3ccccc23)c(C)c1 | inactive
6 | O=C(O)[C@H]1CCCC[C@H]1C(=O)N1CCc2ccccc2C1 (racemic) | inactive
7 | O=C(O)CCC(=O)N1CCc2ccccc2C1CN1C(=O)c2ccccc2C1=O (configuration not stated) | inactive
8 | O=C(O)[C@H]1C2C=CC(C2)[C@H]1C(=O)N1CCc2ccccc2C1CN1C(=O)c2ccccc2C1=O (some centres not stated) | inactive
9 | O=C(O)C1CCCCC1C(=O)N1CCc2ccccc2C1c1ccccc1 (configuration not stated) | inactive
10 | O=C1c2ccccc2C(=O)N1CC1=NCCc2ccccc21 | inactive
11 | O=C(O)[C@H]1CCCC[C@H]1C(=O)N1CCc2ccccc2C1CCN1C(=O)c2ccccc2C1=O (some centres not stated) | inactive
12 | O=C(O)C1CCCCC1C(=O)N1CCc2ccccc2C1CN1C(=O)Cc2ccccc2C1=O (configuration not stated) | inactive
13 | COC(=O)C1CCCCC1C(=O)N1CCc2ccccc2C1CN1C(=O)c2ccccc2C1=O (configuration not stated) | inactive
14 | O=S(=O)(Nc1nc(NCC2CCCCC2)nc2ccccc12)c1ccccc1 | inactive
15 | O=C(O)CC(=O)N1CCc2ccccc2C1CN1C(=O)c2ccccc2C1=O (configuration not stated) | inactive
16 | C[C@@H](NC(=O)C1CCCC[C@H]1C(=O)O)c1ccccc1 (mixture of isomers) | inactive

Row | SMILES | outcome
17 | COc1ccccc1CCNC(=O)[C@@H]1c2ccccc2CCN1C(=O)C1CCCCC1C(=O)O (some centres not stated) | inactive
18 | Cc1ccc(S(=O)(=O)NNc2nc(C(C(=O)OC(C)C)C(=O)C(F)(F)F)nc3ccccc23)cc1 (configuration not stated) | inactive
19 | O=C(O)C1CCCCC1C(=O)N1CCc2ccccc2C1CN1C(=O)c2ccccc2S1(=O)=O (configuration not stated) | inactive
20 | Cc1ccc(S(=O)(=O)Nc2cc(C(C(=O)OC(C)C)C(=O)C(F)(F)F)c(O)c3ccccc23)c(C)c1 (configuration not stated) | inactive
21 | O=C(O)[C@H]1CCCC[C@H]1C(=O)N1CCc2ccccc2[C@H]1CNS(=O)(=O)c1ccccc1 | inactive
22 | O=C(O)[C@H]1CCCC[C@H]1C(=O)NC(CN1C(=O)c2ccccc2C1=O)c1ccccc1 (some centres not stated) | inactive
23 | Cc1ccc(S(=O)(=O)NC[C@@H]2c3ccccc3CCN2C(=O)[C@@H]2CCCC[C@@H]2C(=O)O)c(C)c1 | inactive
24 | O=C(O)[C@@H]1CCCN1C(=O)N1CCc2ccccc2[C@H]1CN1C(=O)c2ccccc2C1=O | inactive
25 | C[C@H](NC(=O)C1CCCC[C@H]1C(=O)O)c1ccccc1 (mixture of isomers) | inactive
26 | O=C1c2ccccc2C(=O)N1C[C@@H]1c2ccccc2CCN1C(=O)OCc1ccccc1 | inactive
27 | CC(C)CNc1nc(NS(=O)(=O)c2ccccc2)c2ccccc2n1 | inactive
28 | O=C(O)C1CCCCC1C(=O)N1CCc2ccccc2[C@H]1C(=O)NCCc1ccccc1 (some centres not stated) | inactive
29 | O=C(NC[C@@H]1c2ccccc2CCN1C(=O)[C@@H]1CCCC[C@@H]1C(=O)O)c1ccccc1CO | inactive
30 | O=C(O)Cc1ccccc1C(=O)N1CCc2ccccc2[C@H]1CN1C(=O)c2ccccc2C1=O | inactive
31 | O=C(NC[C@@H]1c2ccccc2CCN1C(=O)[C@@H]1CCCC[C@@H]1C(=O)O)c1ccccc1 | inactive
32 | CCOC(=O)C(C(=O)OCC)c1nc(NS(=O)(=O)c2c(C)cc(C)cc2C)c2ccccc2n1 | inactive
